# Shown are actives, neighbours in structure and some others; about 2.6% of the full set was active somewhere.
# Cruzain Triton = blocks cruzain activity in presence of Triton detergent. 200,000 tested, 0.43% active. Potency, µM, for inactives: max response, negative = inhibition, actives largely listed as inhibitors. P25779. purified cruzain, Z-FR-AMC fluorescence, 0.01% Triton;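 also: plate controls were neutral wells for no effect and buffer without enzyme for full effect; nearly all actives have a fitted effect of over 40% in size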
# Target sequence (P25779 123-467 limits assumed): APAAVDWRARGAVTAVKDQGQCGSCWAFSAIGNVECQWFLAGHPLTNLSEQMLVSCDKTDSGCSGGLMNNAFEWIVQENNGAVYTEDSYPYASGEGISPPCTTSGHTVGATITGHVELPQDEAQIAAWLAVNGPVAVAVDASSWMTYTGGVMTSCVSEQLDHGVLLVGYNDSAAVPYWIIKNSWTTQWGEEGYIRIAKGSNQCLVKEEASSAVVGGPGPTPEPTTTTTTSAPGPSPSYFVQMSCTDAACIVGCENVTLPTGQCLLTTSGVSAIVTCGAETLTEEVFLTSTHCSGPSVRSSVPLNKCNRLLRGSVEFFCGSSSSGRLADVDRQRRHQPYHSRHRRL
#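 15 min RT preincubation of 1.5 nM cruzain with compound, then 2 uM Z-FR-AMC added; kinetic AMC fluorescence, 60 s delta. Triton X-100 0.01%, pH 5.5.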
# Cruzain inh noDet = cruzain (T. cruzi) inhibition without detergent; P25779; 200,000 tested, 2.3% active; Potency, µM, for the others: max response, negative = inhibition, usual class: inhibitors; purified cruzain, Z-FR-AMC fluorescence, no detergent;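 also: plate controls were enzyme without inhibitor for no effect and buffer without enzyme for full effect; nearly all actives have a fitted effect of over 40% in size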
#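 Purified cruzain at 1.5 nM, pre-incubated 15 min with compound at room temperature in 100 mM sodium acetate pH 5.5, 5 mM DTT, 0.00005% Triton X-100. Reaction started with 2 uM Z-FR-AMC; AMC fluorescence increase over 60 s gives rate.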
# * = called active by the depositor; u = inconclusive. Calls follow the shape of the dose curve; as a rule, active = well fitted curve in the direction sought with a large enough effect; inconclusive = small, poorly fitted or top-dose-only effect, or another doubt; inactive = no such curve, though single readings can be large; an effect the other way counts as inactive or inconclusive. Potency is read from the fitted curve at half-maximal effect.
SMILES,Cruzain Triton,Cruzain inh noDet
Cc1cc2nc(/N=C(\N)NC(=O)N3c4ccccc4Sc4ccccc43)nc(C)c2cc1C,-4%,16µM*
O=C(NCc1ccccc1)c1c2c(nc3ccccc13)C(=O)N(C1CCCCC1)C2,-2%,5%
COc1ccc(CNC(=O)c2cnc(N3CCOCC3)c3ccccc23)cc1,-3%,9%
Cc1ccc2c(CC(=O)Nc3ccc(S(=O)(=O)N4CCCC(C)C4)cc3)coc2c1 (stereo unspecified),-8%,u
C=CCc1ccccc1OCc1nc2ccccc2n1CC,-10%,-11%
CC(C)Sc1cc(N2CCOCC2)nc(-c2ccccc2)n1,-5%,-8%
Cc1cccc(C)c1NC(=O)COc1ccc2c(C)c(Cc3ccccc3)c(=O)oc2c1C,-4%,13µM*
CCc1ccc(OCC(=O)N/N=C/c2cc([N+](=O)[O-])ccc2N2CCCCCC2)cc1,-4%,u
CCN(CC)c1nc2c(S(=O)(=O)c3ccc(C)cc3)nnn2c2ccsc12,-11%,-15%
COc1ccc(Cl)cc1NC(=O)CCC(=O)N1CCOc2ccccc21,-2%,24%
COc1ccc(NC(=O)Cn2c(=O)n(Cc3ccccc3Cl)c(=O)c3cc(OC)c(OC)cc32)cc1,0%,-14%
CCOc1ccc(C(=O)NCC(=O)OCC(=O)N2CCCCC2)cc1,-11%,0%
CCOC(=O)c1c(C)[nH]c(C(=O)CSc2ccccc2)c1C,0%,u
Cc1ccc(NC(=O)Cn2c(SCc3cccc(F)c3)nc3ccncc32)c(C)c1,-22%,-3%
COCC(=O)Nc1nnc(Cc2ccc(OC)cc2)s1,2%,-3%
Cc1cc(C)nc(NC(=NCCc2c[nH]c3ccccc23)NC(=O)Nc2ccccc2)n1,-3%,u
Cc1ccccc1OCc1nc(-c2ccc(NC(=O)c3ccco3)cc2)no1,-5%,2%
Brc1ccc(-c2nn3c(Cc4ccccc4)nnc3s2)o1,0%,2%
CCc1cccc(N2C(=O)N(Cc3c(F)cccc3Cl)c3ccccc3S2(=O)=O)c1,1%,-5%
CCN(CC)c1nc(-c2ccc(C(C)(C)C)cc2)nc2ccccc12,-3%,2%
COc1ccccc1NC(=O)N1CCN(c2nnc(C)c3c(C)n(-c4ccccc4)nc23)CC1,-10%,2%
O=C1CC(=C2c3ccccc3-c3ccccc32)C(=O)N1CCCCN1CCN(c2ccccc2)CC1,-16%,16µM*
Cc1cccc(C(=O)N(Cc2ccco2)Cc2ccccc2F)c1,-6%,-2%
COc1ccc(NC(=O)Cn2c(=O)n(-c3cccc(C)c3)c(=O)c3c2c2cc(C)ccc2n3C)cc1Cl,0%,-6%
COc1ccc(O)c(C(=O)c2cc(C(=O)NCCc3ccccc3)c(=O)n(CCc3ccccc3)c2)c1,-5%,-2%
SMILES,Cruzain Triton,Cruzain inh noDet
CCN(CC)S(=O)(=O)c1ccc2c(c1)N(CC(=O)NCCc1ccc(OC)c(OC)c1)C(=O)CO2,1%,7%
O=C(/C=C\c1ccc2c(c1)OCO2)Nc1nnc(SCC(=O)OCc2ccccc2)s1,0%,5µM*
O=c1c(-c2ccc(Cl)cc2)c(C(F)(F)F)oc2c(CN3CCCCC3)c(O)ccc12,4%,9%
COc1ccc(-c2noc(N3CCC(C(=O)Nc4ccc(C)c(F)c4)CC3)n2)cc1OC,-1%,4%
COc1ccc2[nH]c(=O)c(CN(Cc3cccs3)Cc3nnnn3Cc3ccccc3)cc2c1,-1%,3%
COc1cc(/C=N\NC(=O)c2ccc(C)nc2)ccc1OC(=O)c1ccco1,-5%,-6%
CCc1ccc2c(c1)c(=O)c(S(=O)(=O)c1ccc(F)cc1)cn2CC(=O)Nc1ccccc1OC,-4%,u
O=C(Nc1ccc(Br)cc1)c1cc(-c2cccs2)nc2ccccc12,-6%,-2%
CCOc1ccccc1NC(=O)C(C)Sc1cc(-c2ccccc2)nc(C)n1 (stereo unspecified),-7%,-6%
Cc1cccc(C)c1NC(=O)CN1C(=O)c2ccccc2Sc2ncccc21,-1%,u
COC(=O)/C(=C/c1ccco1)NC(=O)c1ccccc1,-11%,7%
CCc1ccc(C2C(C#N)=C(N)SC(N)=C2C#N)s1,-27%,16µM*
Cc1ccc(Cl)cc1NC(=O)/C(C#N)=C/c1c(C)n(Cc2ccccc2)c2ccccc12,0%,3%
O=C(COc1ccc(Cl)cc1)N(Cc1ccccc1)c1nc(-c2ccccc2)cs1,4%,10µM*
CC(=O)NCC(=O)OCC(=O)c1ccc(C)c(C)c1,5%,9%
CC(C)C(NC(=O)c1ccco1)C(=O)NCC(c1ccco1)N1CCCCC1 (stereo unspecified),14µM*,u
COc1ccc(-c2nc(-c3ccc(Br)o3)no2)cc1,6%,-21%
CCOCCCNC(=O)C1CCN(C(=O)c2cc3sccc3n2C)CC1,-2%,2%
O=S(=O)(c1ccc(-c2cc(C(F)(F)F)on2)s1)N1CCN(c2ccccc2F)CC1,2%,-19%
COc1ccc2[nH]cc(CCNc3ncnc4ccc(-c5cccnc5)cc34)c2c1,-4%,-14%
CC(=O)Nc1sc(C)c(C)c1C(=O)OCC(=O)Nc1cc(S(=O)(=O)N2CCCCC2)ccc1Cl,-5%,25µM*
C#CCSc1nc(-c2ccccc2)cc(-c2ccccc2)c1C#N,-6%,-28%
CCCOc1ccc(-c2nn(-c3ccccc3)cc2/C=C2\SC(=S)N(C3CCS(=O)(=O)C3)C2=O)cc1 (stereo unspecified),2%,4µM*
O=C(NC1CC(=O)N(c2cccc(F)c2)C1)c1cccs1 (stereo unspecified),1%,-7%
COc1ccc(/C=C(\C#N)C(=O)OCC(=O)NCc2ccccc2)cc1,-10%,32µM*
SMILES,Cruzain Triton,Cruzain inh noDet
CCCCc1nc2ccccc2n2c(-c3ccc(OC)cc3)c3c(=O)n(C)c(=O)n(C)c3c12,-2%,-5%
O=C1C(=C2CCCCC2)SC(=S)N1Cc1ccco1,20µM*,16µM*
Cc1cccc(C)c1NC(=O)COC(=O)c1ccc(N2CCCC2)c([N+](=O)[O-])c1,-2%,10µM*
COc1ccc(C)cc1NC(=O)C(OC(=O)c1ccc(Cl)c(S(=O)(=O)N(C)c2ccccc2)c1)c1ccccc1 (stereo unspecified),3%,10µM*
COc1ccc(-c2cccc(-c3cc(=O)oc4ccc(C(C)(C)C)cc34)c2)cc1,0%,35µM*
Cc1cccc(NC(=O)c2nc[nH]c2C(=O)Nc2ccccc2[N+](=O)[O-])c1,-1%,10µM*
CCn1c2ccccc2c2cc(NC(=O)C3CCN(S(=O)(=O)c4cccs4)CC3)ccc21,2%,u
O=S(=O)(c1ccc(F)cc1)N1CCn2c(nc3ccccc32)C1,18µM*,5µM*
O=C(Nc1nc2c(s1)CCCC2)c1cc(-c2ccncc2)nc2ccccc12,2%,u
COC(=O)[C@@]1(Cc2ccc(OC)cc2)[C@H]2c3cc(C(=O)N4CCCC4)n(Cc4cc(F)c(F)c(F)c4)c3C[C@H]2CN1C(=O)c1ccccc1,-5%,u
COc1ccccc1N1CCNCC1,3%,10%
Cc1ccc(CNc2nc(-c3ccco3)nn2S(=O)(=O)c2ccc3ccccc3c2)cc1,-3%,u

# Bioassay records as filed in PubChem.
